Measurements: PubChem BioAssay (EPA / NIEHS)
“And” between values parts separate entries of the source, which are not always exact repeats. Equal entries are not always repeated. Records with an inconclusive call do not appear. Some compounds were tested as several samples or in several runs, with calls that do not always agree. The source made the active and inactive calls. The calls were made as follows: active = hit-call score of the fitted dose curve at least 0.9, where 1 is the maximum; inconclusive = response in the unintended direction; inactive = score below 0.9.

Experiments:
[1] = ATG_XTT_Cytotoxicity: Cytotoxicity Assessment in the Attagene TRANS-FACTORIAL HepG2 Assay (AID 2283584)
In short: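 XTT readout of cell number in transfected HepG2 cells, 24 h post-dosing; DMSO serves as negative control and baseline, with activity taken as loss of viability signal.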

[2] = molecular target: Cellular tumor antigen p53 (Homo sapiens) (UniProt P04637); test: TOX21_p53_BLA_p2_ratio: Tox21 HCT-116 p53 Agonism Beta-lactamase Assay, Ratio, Phase 2 (AID 2283592)
In short: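 In this cell-based reporter format, HCT116 cells were dosed with chemicals delivered from DMSO by 217-fold dilution and incubated 16 h at 37C. Emission at 460 and 530 nm after 2 h CCF4-AM loading provided the ratio, fitted upward versus DMSO.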

[3] = molecular target: Cellular tumor antigen p53 (Homo sapiens) (UniProt P04637); test: TOX21_p53_BLA_p3_ratio: Tox21 HCT-116 p53 Agonism Beta-lactamase Assay, Ratio, Phase 3 (AID 2283596)
In short: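 HCT116 p53-bla cells (4000/well) given compound in DMSO (217-fold dilution) after 5 h, incubated 16 h at 37C. CCF4-AM substrate 2 h at room temperature; 460/530 nm emission ratio, gain fitted against DMSO.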

[4] = molecular target: Cellular tumor antigen p53 (Homo sapiens) (UniProt P04637); test: TOX21_p53_BLA_p5_ratio: Tox21 HCT-116 p53 Agonism Beta-lactamase Assay, Ratio, Phase 5 (AID 2283599)
In short: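 HCT-116 p53-bla cells (4000/well) plated 5 h, dosed with compound (217-fold DMSO dilution) for 16 h at 37 C; CCF4-AM substrate 2 h at room temperature. Activity is the 460/530 nm emission ratio (405 nm excitation), fitted in gain-of-signal direction versus DMSO.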

[5] = molecular target: Cellular tumor antigen p53 (Homo sapiens) (UniProt P04637); test: TOX21_p53_BLA_p4_ratio: Tox21 HCT-116 p53 Agonism Beta-lactamase Assay, Ratio, Phase 4 (AID 2283601)
In short: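 HCT-116 p53 beta-lactamase reporter cells (4000/well) preincubated 5 h, then compound (217-fold dilution of DMSO stock) for 16 h at 37C. CCF4-AM substrate added 2 h at room temperature; 460/530 nm emission ratio fitted upward versus DMSO.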

[6] = Tanguay_ZF_120hpf_MORT_legacy: (Legacy) Oregon State University Tanguay Lab 120 Hour Post-fertilization zebrafish Assay for Mortality (AID 2283633);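 as to AC50: fitted as increase in binary mortality versus DMSO negative control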
In short: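 Brightfield scoring of embryo death (binary) at 24 and 120 hpf; static exposure 6–120 hpf, 28C, sealed and foil-covered. Pronase-dechorionated 5D wild-type larvae, single embryo per well. DMSO 0.64% v/v; trimethyltin chloride 5uM positive control.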

[7] = TOX21_p53_BLA_p2_viability: Viability Assessment in the Tox21 HCT-116 p53 Agonism Beta-lactamase Assay, Phase 2 (AID 2283591);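 also: compound exposure lasted 16 h at 37 °C; actives lower the ATP signal meaning cytotoxicity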
In short: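 HCT116 p53-bla cells, 4000/well, dosed after 5 h plating (217-fold dilution of DMSO stocks) and incubated 16 h at 37C. Viability taken as cellular ATP by CellTiter-Glo luminescence after 30 min RT; signal loss marks cytotoxicity.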

[8] = TOX21_p53_BLA_p3_viability: Viability Assessment in the Tox21 HCT-116 p53 Agonism Beta-lactamase Assay, Phase 3 (AID 2283593);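 also: cells exposed to compound for 16 h before reading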
In short: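 HCT116 cells, 4000/well, dosed 5 h after plating by pin transfer (217-fold dilution from DMSO stock) and incubated 16 h at 37C, 5% CO2. Viability read as ATP luminescence with CellTiter-Glo after 30 min at room temperature.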

[9] = TOX21_p53_BLA_p5_viability: Viability Assessment in the Tox21 HCT-116 p53 Agonism Beta-lactamase Assay, Phase 5 (AID 2283600)
In short: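 Compounds, pinned from DMSO at 217-fold dilution, were left on the cells for 16 h. The viability endpoint was ATP content measured by CellTiter-Glo luminescence, where falling signal reflects cytotoxicity.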

[10] = TOX21_p53_BLA_p4_viability: Viability Assessment in the Tox21 HCT-116 p53 Agonism Beta-lactamase Assay, Phase 4 (AID 2283597);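 also: hits lower the luminescence signal meaning cytotoxicity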
In short: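 We seeded HCT116 p53 reporter cells at 4000/well and waited 5 h. We then added compounds in DMSO at a 217-fold dilution and incubated for 16 h. Viability was read as CellTiter-Glo luminescence after 30 min at RT.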

Measured: AC50

Sequence of Cellular tumor antigen p53 (Homo sapiens) (P04637 whole entry, looked up): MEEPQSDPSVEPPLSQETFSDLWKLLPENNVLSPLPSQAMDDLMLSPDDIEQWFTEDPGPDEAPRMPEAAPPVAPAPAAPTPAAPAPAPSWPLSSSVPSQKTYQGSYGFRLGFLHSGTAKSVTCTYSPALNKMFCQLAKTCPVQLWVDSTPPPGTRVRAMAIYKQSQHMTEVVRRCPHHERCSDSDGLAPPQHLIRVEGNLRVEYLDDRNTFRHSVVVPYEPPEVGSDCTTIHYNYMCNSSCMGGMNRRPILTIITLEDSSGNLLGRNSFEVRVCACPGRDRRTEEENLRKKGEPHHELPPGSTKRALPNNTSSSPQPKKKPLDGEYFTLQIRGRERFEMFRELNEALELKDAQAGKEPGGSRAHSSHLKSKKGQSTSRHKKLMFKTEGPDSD

COc1nc(NC(C)C)nc(NC(C)C)n1
inactive: [1] | [2] | [3] | [4] | [5] | [6]

CCCCNC(=O)OCC#CI
active: [2] 67 µM | [3] 59.5 µM and 78 µM | [4] 78.1 µM | [5] 12.8 µM | [6] 24 µM
inactive: [1] | [7] | [2] | [8] | [4] | [9] | [5]

OC(c1ccc(Cl)cc1)(c1cncnc1)c1ccccc1Cl (stereo not drawn)
active: [2] 81.5 µM | [5] 63 µM
inactive: [1] | [7] | [2] | [8] | [3] | [4] | [9] | [6]

CCCCOC(=O)c1ccccc1C(=O)OCCCC
not listed: [7] | [9] | [10]
inactive: all other assays above

CC(C)(C)c1ccc(CSc2cnn(C(C)(C)C)c(=O)c2Cl)cc1
active: [2] 0.0143 µM | [6] 25.1 µM
not listed: [8] | [10]
inactive: all other assays above

Oc1ccccc1-c1ccccc1
not listed: [10]
inactive: all other assays above

CO/C=C(/C(=O)OC)c1ccccc1Oc1cc(Oc2ccccc2C#N)ncn1
active: [6] 7.48 µM and 1.44 µM
inactive: [1] | [7] | [2] | [8] | [3] | [4] | [9] | [5] | [6]

Cc1cc(Cl)ccc1OCC(=O)O
inactive: all assays above

CC(C)Oc1cc(-n2nc(C(C)(C)C)oc2=O)c(Cl)cc1Cl
active: [9] 28.5 µM
not listed: [10]
inactive: all other assays above

N#Cc1nn(-c2c(Cl)cc(C(F)(F)F)cc2Cl)c(N)c1S(=O)C(F)(F)F (stereo not drawn)
not listed: [10]
inactive: all other assays above

C#CCOS(=O)OC1CCCCC1Oc1ccc(C(C)(C)C)cc1 (stereo not drawn)
active: [2] 2.65 µM and 1.54 µM | [3] 2.53 µM
inactive: [1] | [7] | [8] | [3] | [4] | [9] | [5] | [6]

C=CCC1=C(C)C(OC(=O)C2C(C=C(C)C)C2(C)C)CC1=O (stereo not drawn)
active: [8] 65.3 µM
not listed: [10]
inactive: all other assays above

COP(=S)(OC)Oc1nc(Cl)c(Cl)cc1Cl
not listed: [3] | [10]
inactive: all other assays above

CCCN(CCC)c1c([N+](=O)[O-])cc(S(N)(=O)=O)cc1[N+](=O)[O-]
inactive: [1] | [6]

CCNc1nc(Cl)nc(NC(C)C)n1
inactive: [1] | [2] | [5] | [6]

COC(=O)N(OC)c1ccccc1COc1ccn(-c2ccc(Cl)cc2)n1
active: [2] 1.09 µM | [3] 1.51 µM | [4] 1.9 µM | [5] 1.67 µM | [6] 0.367 µM
inactive: [1] | [7] | [8] | [9]

CNC(=O)ON=CC(C)(C)SC
not listed: [10]
inactive: all other assays above

CCCC1COC(Cn2cncn2)(c2ccc(Cl)cc2Cl)O1 (stereo not drawn)
not listed: [10]
inactive: all other assays above

CON(C)C(=O)Nc1ccc(Cl)c(Cl)c1
not listed: [10]
inactive: all other assays above

CCCCC(CC)COC(=O)c1ccccc1C(=O)OCC(CC)CCCC (stereo not drawn)
not listed: [10]
inactive: all other assays above

CN(C)C(=S)SSC(=S)N(C)C
active: [2] 33 µM | [3] 29.3 µM | [4] 77 µM
inactive: [7] | [2] | [8] | [3] | [4] | [9] | [5] | [6]

CCOP(=S)(OCC)SCn1c(=O)oc2cc(Cl)ccc21
not listed: [7] | [8] | [10]
inactive: all other assays above

COc1ccc(C(c2ccc(OC)cc2)C(Cl)(Cl)Cl)cc1
not listed: [10]
inactive: all other assays above

C=CC1(C)OC(=O)N(c2cc(Cl)cc(Cl)c2)C1=O (stereo not drawn)
not listed: [8] | [10]
inactive: all other assays above

CNC(=S)S
not listed: [9] | [10]
inactive: all other assays above

COc1cnc(OC)n2nc(NS(=O)(=O)c3c(OCC(F)F)cccc3C(F)(F)F)nc12
not listed: [4] | [10]
inactive: all other assays above

N#CC(CCc1ccc(Cl)cc1)(Cn1cncn1)c1ccccc1 (stereo not drawn)
active: [7] 56 µM | [5] 71.5 µM
not listed: [1] | [10]
inactive: all other assays above

CS/C(C)=N/OC(=O)N(C)SN(C)C(=O)O/N=C(\C)SC
inactive: [2] | [3] | [4] | [9] | [5] | [6]

CC1COC(Cn2cncn2)(c2ccc(Oc3ccc(Cl)cc3)cc2Cl)O1 (stereo not drawn)
active: [7] 78.7 µM | [2] 21.4 µM | [3] 46.1 µM | [4] 66.3 µM | [5] 90.3 µM
inactive: [8] | [9] | [6]

COP(N)(=O)SC (stereo not drawn)
inactive: [7] | [8] | [3] | [4] | [9] | [6]

C=CCC1=C(C)[C@@H](OC(=O)[C@@H]2[C@@H](C=C(C)C)C2(C)C)CC1=O
not listed: [1] | [10]
inactive: all other assays above

COC(=O)C(C)Oc1ccc(Oc2ccc(Cl)cc2Cl)cc1 (stereo not drawn)
inactive: [7] | [2] | [3] | [4] | [6]

CCON=C(CC)C1=C(O)CC(c2c(C)cc(C)cc2C)CC1=O (stereo not drawn)
not listed: [1] | [10]
inactive: all other assays above

Cc1c(F)c(F)c(COC(=O)C2C(/C=C(\Cl)C(F)(F)F)C2(C)C)c(F)c1F (stereo not drawn)
inactive: [7] | [2] | [8] | [3] | [9] | [6]

COC(=O)c1ccccc1C(=O)OC
not listed: [1] | [7] | [10]
inactive: all other assays above

O=C(Nc1ccccc1)Nc1ccnc(Cl)c1
active: [3] 46.1 µM | [5] 41 µM
not listed: [1] | [10]
inactive: all other assays above

CCOC(=O)C(Cl)Cc1cc(-n2nc(C)n(C(F)F)c2=O)c(F)cc1Cl (stereo not drawn)
inactive: [2] | [9] | [5] | [6]

CCc1nn(C)c(C(=O)NCc2ccc(C(C)(C)C)cc2)c1Cl
inactive: [8] | [3] | [6]
active: [7] 46.1 µM | [2] 0.0232 µM | [9] 46.1 µM | [5] 76.6 µM

CCCCNC(=O)n1c(NC(=O)OC)nc2ccccc21
active: [2] 11 µM and 9.55 µM | [3] 15.9 µM and 15.4 µM | [4] 20.5 µM and 12.3 µM | [5] 11.9 µM and 9.73 µM
inactive: [7] | [10] | [6]

O=C(O)COc1nc(Cl)c(Cl)cc1Cl
not listed: [1] | [10]
inactive: all other assays above

O=C(O)c1nc(Cl)ccc1Cl
not listed: [1] | [5] | [10]
inactive: all other assays above

Fc1ccc(Oc2ccnc3cc(Cl)cc(Cl)c23)cc1
inactive: [7] | [8] | [9] | [6]
active: [2] 79.3 µM | [3] 89.1 µM | [4] 88.9 µM | [5] 81.6 µM

CCNc1nc(Cl)nc(NCC)n1
not listed: [1]
inactive: all other assays above

COC(=O)C=C(C)OP(=O)(OC)OC
inactive: [2] | [4] | [9] | [5] | [6]

CCOC(=O)CC(SP(=S)(OC)OC)C(=O)OCC (stereo not drawn)
inactive: [7] | [2] | [8] | [3] | [4] | [9] | [5] | [6]
active: [8] 43.3 µM

CCOc1cc(Oc2ccc(C(F)(F)F)cc2Cl)ccc1[N+](=O)[O-]
not listed: [1] | [4] | [10]
inactive: all other assays above

CC(Oc1ccc(Cl)cc1Cl)C(=O)O (stereo not drawn)
not listed: [1] | [10]
inactive: all other assays above
